Test results reported in PubChem BioAssay (NCATS).
Results filed as inconclusive are left out. The source made the active and inactive calls. Unless noted, the call rests on the fitted dose curve; in most records, active means well fitted curve in the direction sought with a large enough effect; inconclusive means small, poorly fitted or top-dose-only effect, or another doubt; inactive means no such curve, though single readings can be large; an effect the other way counts as inactive or inconclusive.

Assays:
[1] = Cell Viability - BJ (AID 421; calls by dose curve;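 further: potency means the concentration at half of the fitted maximal effect; cells exposed to compound for 40 hours at 37 °C before readout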); settings: BJ fibroblast viability, qHTS
Method in brief: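 Luminescent ATP signal (CellTiter-Glo, 20 min at room temperature) served as the read-out of viable BJ cells after 40 hours of compound treatment. Responses were scaled between DMSO and 100 uM tamoxifen, and AC50 values were obtained by Hill modeling.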

[2] = Cell Viability - Jurkat (AID 426;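 active means dose-dependent loss of cell ATP signal giving a full or clear fitted curve, ranked by lower potency value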; further: potency means the concentration at half of the fitted maximal effect); settings: qHTS
Method in brief: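 Seed 5000 Jurkat E6-1 cells/well; add compound; incubate 40 hr at 37 °C; add CellTiter-Glo; wait 20 min at room temperature; read luminescence. Fit concentration-response with Hill equation for AC50.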

[3] = Cell Viability - Hek293 (AID 427;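 active means compounds whose dose-response curve shows a full or clear partial loss of cell viability, called from curve shape rather than a numeric limit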;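 further: potency means the concentration at half of the fitted maximal effect; cells exposed to compound for 40 hours at 37 °C before reading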); settings: qHTS
Method in brief: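 Luminescent ATP read-out (CellTiter-Glo, 20 min RT) after 40 hr compound exposure at 37 °C in complete medium. Signal normalized to DMSO (basal) and 100 uM tamoxifen (100% inhibition); concentration-response fitted with the standard Hill equation to give AC50.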

[4] = Cell Viability - HepG2 (AID 433; calls by dose curve;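 further: potency means the concentration at half of the fitted maximal effect; potency for ATP loss meaning cytotoxicity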); settings: qHTS
Method in brief: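 HepG2 hepatocellular carcinoma cells (1500/well) were treated with compounds for 40 h at 37 °C in complete medium; intracellular ATP was read by CellTiter-Glo luminescence. Data were normalized to DMSO and 100 uM tamoxifen, and AC50 came from Hill fits.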

[5] = Cell Viability - MRC5 (AID 434; calls by dose curve;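 further: potency means the concentration at half of the fitted maximal effect; potency reflects cytotoxicity seen as loss of intracellular ATP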); settings: MRC5 lung fibroblast viability, qHTS
Method in brief: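 MRC5 normal human lung fibroblasts, 1500 cells/well, exposed to compound for 40 hr at 37 C. Cellular ATP was read by CellTiter-Glo luminescence; data normalized to DMSO and 100 uM tamoxifen, with AC50 from Hill fits.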

[6] = Cell Viability - SK-N-SH (AID 435; calls by dose curve;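 further: potency means the concentration at half of the fitted maximal effect; compound exposure lasted 40 h at 37 °C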); settings: SK-N-SH neuroblastoma cell viability qHTS
Method in brief: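 SK-N-SH human neuroblastoma cells (1500/well) were exposed to compounds in complete medium for 40 h at 37 °C, and intracellular ATP was then measured by CellTiter-Glo luminescence. AC50 was taken from Hill fits, normalized to DMSO and 100 uM tamoxifen.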

[7] = biological target: Mitogen-activated protein kinase 10 (Mus musculus) (UniProt Q61831); assay: JNK3 AlphaScreen Assay (AID 530; active means well fitted curve in either direction with a large enough effect, not every such curve was filed as active;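 further: kinase came from lysate of stimulated human HepG2 cells; signal reports phosphorylation of biotinylated GST-cJun 1-79 at Ser73 with 10 µM ATP; on the % scale 0 is the no-effect control and ±100 the full control effect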); settings: JNK3 lysate, c-Jun phosphorylation; series mostly up to 57.1 µM
Method in brief: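 qHTS format: compounds tested as titrations against IL-1beta/TNF-alpha-activated HepG2 lysate JNK3 with biotin-GST-cJun substrate and 10 uM ATP at room temperature. Loss of anti-phospho-cJun AlphaScreen signal indicates inhibition.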

[8] = Cell Viability - N2a (AID 540); settings: N2a mouse neuroblastoma cell viability; activity change, negative = cytotoxicity: at 92.2 µM (top of the series);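 further: plate controls were DMSO alone for no effect and tamoxifen control for full effect; nearly all actives have a fitted effect of over 45% in size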
Method in brief: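 First, 1500 N2a cells per well incubate 5 hr at 37 °C; next, compounds are added and incubated 40 hr at 37 °C; finally CellTiter-Glo is added and luminescence read after 20 min, with AC50 derived by Hill modeling.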

[9] = Cell Viability - NIH 3T3 (AID 541); settings: NIH 3T3 cell viability, qHTS; activity change, negative = cytotoxicity: at 92.2 µM (top of the series);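 further: plate controls were DMSO alone for no effect and tamoxifen positive control for full effect; nearly all actives have a fitted effect of over 25% in size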
Method in brief: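 AC50 values reflect concentration-dependent loss of intracellular ATP in NIH 3T3 cells after 40 hr treatment in complete culture medium, quantified by luciferase-based luminescence.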

[10] = Cell Viability - HUV-EC-C (AID 542); settings: HUV-EC-C endothelial cell viability, qHTS; series mostly up to 92.2 µM; further: on the % scale 0 is the no-effect control and ±100 the full control effect; nearly all actives have a fitted effect of over 35% in size
Method in brief: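 Decrease in cellular ATP, quantified by luciferase luminescence, reflects toxicity in normal human vascular endothelial HUV-EC-C cells given compound for 40 hr in complete culture medium. Values are AC50s from concentration-response curves.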

[11] = Cell Viability - SH-SY5Y (AID 544); settings: SH-SY5Y neuroblastoma cell viability; viability change, negative = cytotoxic: at 92.2 µM (top of the series); further: nearly all actives have a fitted effect of over 55% in size
Method in brief: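 Cytotoxicity is scored as a concentration-dependent fall in intracellular ATP in human SH-SY5Y cells treated 40 hr in complete culture medium. Potency is expressed as AC50 from a Hill equation fit.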

[12] = Cell Viability - Renal Proximal Tubule (AID 545); settings: renal proximal tubule cells viability, primary cells of rat origin; series mostly up to 91.7 µM; further: nearly all actives have a fitted effect of over 40% in size
Method in brief: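 Primary rat renal proximal tubule cells (1000/well) were treated with compounds for 40 hr at 37 °C in complete medium. Intracellular ATP was measured by CellTiter-Glo luminescence, and AC50 values came from Hill-equation fits of concentration-response data.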

[13] = Cell Viability - Mesenchymal (AID 546); settings: mesenchymal cells viability, qHTS; series mostly up to 91.7 µM;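 further: cells exposed to compound for 40 hours before reading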
Method in brief: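 Human kidney mesenchymal cells from normal renal glomeruli, 1000 cells/well, rested 5 hr at 37 °C, then treated 40 hr at 37 °C in complete medium. Cellular ATP read by CellTiter-Glo luminescence; AC50 from Hill-equation fits.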

[14] = Cellular Toxicity (caspase-3) HepG2 (AID 654); settings: HepG2 caspase-3 activation, luminescence; series mostly up to 92.2 µM;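 further: cells exposed to compound for 16 hours before reading; 0% = DMSO alone and 100% = caspase signal from 100 µM tamoxifen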
Method in brief: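 qHTS, HepG2, 1500 cells/well, complete medium; cpd 16 h 37 °C; Caspase-Glo 3/7, 20 min RT; lum. Norm: DMSO vs 100 uM tamoxifen; AC50 Hill fit.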

[15] = Cellular Toxicity (caspase-3) Jurkat (AID 655); settings: Jurkat caspase-3 activation, luminescence; caspase-3 activation: at 92.2 µM (top of the series), DMSO = 0%, tamoxifen = 100%;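 further: cells exposed to compound for 16 h at 37 °C before reading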
Method in brief: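 Jurkat cells (5000/well) in complete medium were treated with compounds for 16 hr at 37 °C, then Caspase-Glo 3/7 luminescence was read after 20 min at room temperature. Data normalized to DMSO (basal) and 100 uM tamoxifen (100%); AC50 from Hill fit.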

[16] = Cellular Toxicity (caspase-3) HUV-EC-C (AID 656); settings: HUV-EC-C cells, caspase-3 activation (apoptosis), vehicle = 0, 100 µM tamoxifen = 100%; series mostly up to 92.2 µM
Method in brief: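 HUV-EC-C endothelial cells, 1000/well, were pre-incubated 5 hr at 37°C, then exposed to compounds for 16 hr at 37°C. Caspase-Glo 3/7 luminescence was read after 20 min at room temperature. AC50 came from Hill fits, normalized to DMSO and 100 uM tamoxifen.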

[17] = Cellular Toxicity (caspase-3) SHSY5Y (AID 657); settings: SH-SY5Y caspase-3 activation, DMSO zero, 10 µM staurosporine = 100%; series mostly up to 91.7 µM
Method in brief: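 SH-SY5Y human neuroblastoma cells (1500/well) were treated with compounds for 16 h at 37 °C, then Caspase-Glo 3/7 luminescence was read after 1 h at room temperature. Data normalized to DMSO and 10 uM staurosporine; AC50 from Hill fits.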

[18] = Cellular Toxicity (caspase-3) MRC-5 (AID 659); settings: MRC-5 cells, luminescence, normalized: DMSO 0%, 10 µM staurosporine 100%; series mostly up to 91.7 µM
Method in brief: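 MRC-5 human normal lung fibroblasts, 1500 cells/well, treated 16 h at 37 °C in complete medium. Caspase 3/7 measured by Caspase-Glo luminescence after 1 h at room temperature. Normalized to DMSO and 10 uM staurosporine; AC50 from Hill fit.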

[19] = Cell Viability - H-4-II-E (AID 543); settings: H-4-II-E rat hepatoma viability; series mostly up to 92.2 µM; further: on the % scale 0 is the no-effect control and ±100 the full control effect; nearly all actives have a fitted effect of over 35% in size
Method in brief: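 Here, cytotoxicity is measured in the rat hepatoma line H-4-II-E as loss of intracellular ATP after 40 hr compound treatment, detected by luciferase luminescence.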

[20] = Cellular Toxicity (caspase-3) BJ (AID 658); settings: BJ fibroblasts, luminescence, normalized: DMSO 0%, staurosporine 100%; series mostly up to 91.7 µM
Method in brief: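 BJ human foreskin fibroblasts, 1000 cells/well, treated 16 hours at 37 °C in complete medium; caspase 3/7 activity by Caspase-Glo luminescence after 1 hr at room temperature. Normalized to DMSO and 10 uM staurosporine; AC50 from Hill fits.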

Cc1ccc(C(=O)O)cc1
inactive: Potency [1] > 92 µM | Potency [2] > 92 µM | Potency [3] > 92 µM | Potency [4] > 92 µM | Potency [5] > 92 µM | Potency [6] > 92 µM | outcome [7] | activity change, negative = cytotoxicity [8] 3.7% | Potency [9] | Potency [10] | Potency [11] | Potency [12] | Potency [13] | Potency [14] | caspase-3 activation [15] 1.89% | outcome [16] | outcome [17] | outcome [18]

CC(=O)c1ccccn1
inactive: Potency [1] > 92 µM | Potency [2] > 92 µM | Potency [3] > 92 µM | Potency [4] > 92 µM | Potency [5] > 92 µM | Potency [6] > 92 µM | outcome [7] | activity change, negative = cytotoxicity [8] -1.85% | Potency [9] | Potency [10] | Potency [19] | Potency [12] | Potency [13] | Potency [14] | caspase-3 activation [15] 12.2% | outcome [16] | outcome [17] | outcome [20] | outcome [18]

Cc1cc(C)c(N)cc1C
inactive: Potency [1] > 92 µM | Potency [2] > 92 µM | Potency [3] > 92 µM | Potency [4] > 92 µM | Potency [5] > 92 µM | Potency [6] > 92 µM | outcome [7] | activity change, negative = cytotoxicity [8] -1.04% | Potency [9] | Potency [10] | Potency [19] | Potency [12] | Potency [13] | Potency [14] | caspase-3 activation [15] -1.78% | outcome [16] | outcome [17] | outcome [20] | outcome [18]

C=Cc1ccc(C=C)cc1
inactive: Potency [1] > 92 µM | Potency [2] > 92 µM | Potency [3] > 92 µM | Potency [4] > 92 µM | Potency [5] > 92 µM | Potency [6] > 92 µM | outcome [7] | activity change, negative = cytotoxicity [8] -7.69% | Potency [9] | Potency [10] | Potency [19] | Potency [11] | Potency [13] | Potency [14] | caspase-3 activation [15] -0.456% | outcome [16] | outcome [17] | outcome [20] | outcome [18]

COc1cccc(N)c1
inactive: Potency [1] > 92 µM | Potency [2] > 92 µM | Potency [3] > 92 µM | Potency [4] > 92 µM | Potency [5] > 92 µM | Potency [6] > 92 µM | outcome [7] | activity change, negative = cytotoxicity [8] -15.1% | Potency [9] | Potency [10] | Potency [19] | Potency [12] | Potency [13] | Potency [14] | caspase-3 activation [15] 2.35% | outcome [16] | outcome [17] | outcome [18]

O=[N+]([O-])c1cccc(Cl)c1
inactive: Potency [1] > 92 µM | Potency [2] > 92 µM | Potency [3] > 92 µM | Potency [4] > 92 µM | Potency [5] > 92 µM | Potency [6] > 92 µM | outcome [7] | activity change, negative = cytotoxicity [8] -8.23% | Potency [9] | Potency [10] | Potency [19] | Potency [12] | Potency [13] | Potency [14] | caspase-3 activation [15] -3.2% | outcome [16] | outcome [17] | outcome [20] | outcome [18]

O=C1NC(=O)c2cc([N+](=O)[O-])ccc21
inactive: Potency [1] > 92 µM | Potency [2] > 92 µM | Potency [3] > 92 µM | Potency [4] > 92 µM | Potency [5] > 92 µM | Potency [6] > 92 µM | outcome [7] | activity change, negative = cytotoxicity [8] -3.32% | Potency [9] | Potency [10] | Potency [19] | Potency [11] | Potency [13] | Potency [14] | caspase-3 activation [15] 0.91% | outcome [16] | outcome [17] | outcome [20] | outcome [18]

Nc1cccc(C(F)(F)F)c1
inactive: Potency [1] > 92 µM | Potency [2] > 92 µM | Potency [3] > 92 µM | Potency [4] > 92 µM | Potency [5] > 92 µM | Potency [6] > 92 µM | outcome [7] | activity change, negative = cytotoxicity [8] 0.982% | Potency [9] | Potency [10] | Potency [11] | Potency [12] | Potency [13] | Potency [14] | caspase-3 activation [15] -0.253% | outcome [16] | outcome [17] | outcome [20] | outcome [18]

O=Cc1ccc(C(=O)O)cc1
inactive: Potency [1] > 92 µM | Potency [2] > 92 µM | Potency [3] > 92 µM | Potency [4] > 92 µM | Potency [5] > 92 µM | Potency [6] > 92 µM | outcome [7] | activity change, negative = cytotoxicity [8] -12.7% | Potency [9] | Potency [10] | Potency [19] | Potency [11] | Potency [13] | Potency [14] | caspase-3 activation [15] 0.522% | outcome [16] | outcome [17] | outcome [20] | outcome [18]

CCCC(C)CO (stereo unspecified)
inactive: Potency [1] > 92 µM | Potency [2] > 92 µM | Potency [3] > 92 µM | Potency [4] > 92 µM | Potency [5] > 92 µM | Potency [6] > 92 µM | outcome [7] | activity change, negative = cytotoxicity [8] 3.82% | Potency [9] | Potency [10] | Potency [19] | Potency [12] | Potency [13] | Potency [14] | caspase-3 activation [15] 0.921% | outcome [16] | outcome [17] | outcome [20] | outcome [18]

Cc1cccc2sc(N)nc12
inactive: Potency [1] > 92 µM | Potency [2] > 92 µM | Potency [3] > 92 µM | Potency [4] > 92 µM | Potency [5] > 92 µM | Potency [6] > 92 µM | outcome [7] | activity change, negative = cytotoxicity [8] -1.12% | Potency [9] | Potency [10] | Potency [19] | Potency [11] | Potency [13] | Potency [14] | caspase-3 activation [15] -0.319% | outcome [16] | outcome [17] | outcome [18]
